A selection: hits, their analogues and other compounds. The true share with any hit is near 18%.
DT40 TDP1 no CPT – qHTS for Inhibitors of human tyrosyl-DNA phosphodiesterase 1 (TDP1): qHTS in cells in absence of CPT | AID 686978, 2013 | 420,000 tested, 15% active | DT40 Tdp1-/- hTDP1 cells, no CPT, ATP luminescence, 48 h | Potency, µM (top dose mostly 46.2 µM), usual class: inhibitors; further: nearly all actives have a fitted effect of over 55% in size
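Luminescent ATP content (CellTiter-Glo) served as the growth readout. Knockout chicken DT40 cells expressing human TDP1 were exposed to compounds without camptothecin for a minimum 48 hr at 37 °C.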
TDP1 cell CPT – qHTS for Inhibitors of human tyrosyl-DNA phosphodiesterase 1 (TDP1): qHTS in cells in presence of CPT. Potency, µM (highest dose often 46.2 µM), hits mostly inhibitors. AID 686979, 2013. chicken DT40 Tdp1-/-;hTDP1 cells + 20 nM CPT, ATP luminescence, 48 h. 420,000 tested, 12% active; further: nearly all actives have a fitted effect of over 55% in size
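Cell growth measured by CellTiter-Glo luminescence after a minimum 48 h, 37 C compound exposure with 20 nM CPT in Tdp1-knockout DT40 cells stably expressing hTDP1, seeded 400/well; qHTS titration format.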
Six1-Eya2 inh – qHTS Assay for Inhibitors of the Six1/Eya2 Interaction | AlphaScreen GST-Six1/His-Eya2 binding, biochemical; stronger effect = lower value | Homeobox protein SIX1 (Homo sapiens) + Protein phosphatase EYA2 (Homo sapiens), … | activity change, % (test concentration not listed) | AID 651725, 2012 | 360,000 tested, 0.56% active; in the data active means activity change below about -65%; inconclusive means mostly about -30% to -63%
Target sequence (O00167 whole entry, looked up): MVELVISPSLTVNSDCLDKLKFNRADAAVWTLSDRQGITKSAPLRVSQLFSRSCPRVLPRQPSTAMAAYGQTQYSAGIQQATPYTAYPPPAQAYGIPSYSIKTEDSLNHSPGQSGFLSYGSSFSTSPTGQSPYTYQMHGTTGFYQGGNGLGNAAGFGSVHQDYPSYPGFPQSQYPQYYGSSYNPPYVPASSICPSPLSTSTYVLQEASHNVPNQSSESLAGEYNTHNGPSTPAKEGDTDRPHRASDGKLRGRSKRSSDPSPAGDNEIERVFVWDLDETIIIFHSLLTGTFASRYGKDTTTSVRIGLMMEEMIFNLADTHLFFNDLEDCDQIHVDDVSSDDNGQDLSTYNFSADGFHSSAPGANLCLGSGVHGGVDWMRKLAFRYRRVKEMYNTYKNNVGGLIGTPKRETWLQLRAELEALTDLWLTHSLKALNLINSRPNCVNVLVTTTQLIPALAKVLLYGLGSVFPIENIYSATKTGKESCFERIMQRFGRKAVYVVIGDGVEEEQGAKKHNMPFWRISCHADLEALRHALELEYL
Target sequence (Q15475 whole entry, looked up): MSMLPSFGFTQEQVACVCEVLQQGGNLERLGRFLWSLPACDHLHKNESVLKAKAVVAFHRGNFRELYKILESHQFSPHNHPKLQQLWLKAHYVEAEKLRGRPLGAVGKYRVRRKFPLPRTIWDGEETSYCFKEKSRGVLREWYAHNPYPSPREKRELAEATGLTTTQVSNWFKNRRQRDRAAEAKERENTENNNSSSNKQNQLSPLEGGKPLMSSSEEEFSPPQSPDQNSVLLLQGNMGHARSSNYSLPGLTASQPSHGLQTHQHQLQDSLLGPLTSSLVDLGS
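Homogeneous AlphaScreen proximity assay pairing GST-Six1 with His-tagged Eya2 (added as 5X mix: 250 nM and 500 nM) in 50 mM Tris pH 8.0, 300 mM NaCl, 1 mM TCEP. Glutathione donor and nickel acceptor beads; 1 h, 37 °C, dark.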
IL-1B inflam inh – qHTS for Inhibitors of Inflammasome Signaling: IL-1-beta AlphaLISA Primary Screen; activity change, % at 57.5 µM; THP-1 LPS/ATP IL-1B secretion, AlphaLISA, 16 h; stronger effect = lower value; 360,000 tested, 4.7% active; AID 743279, 2014; in the data active means activity change below about -50%; inconclusive means mostly about -30% to -49%
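THP-1 cells pretreated 1 hr with compounds (up to 57.5 uM final), then stimulated with LPS (250 ng/mL final) plus ATP (1.25 mM final); secreted IL-1B measured by AlphaLISA after 16 hr, decreased signal indicating inhibition.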
TDP1 block – qHTS Assay for Inhibitors of Tyrosyl-DNA Phosphodiesterase (TDP1); Potency, µM (top dose mostly 130 µM), actives largely listed as inhibitors; Tyrosyl-DNA phosphodiesterase 1 (Homo sapiens), Q9NUW8; 350,000 tested, 0.28% active; recombinant TDP1, AlphaScreen DNA substrate cleavage; further: nearly all actives have a fitted effect of over 40% in size
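Recombinant E. coli-expressed Tdp1 (1 nM) preincubated with compound 15 min at RT, then 5'-biotin/3'-phosphotyrosine-FITC DNA substrate (15 nM) added for 5 min. AlphaScreen beads (10 ug/ml) added, 10 min RT; tyrosine-FITC cleavage read as signal loss.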
CtBP-E1A inh – qHTS Assay for Inhibitors of the CtBP/E1A Interaction. CtBP / adenovirus E1A interaction (AlphaScreen). AlphaScreen GST-E1A/His-CtBP binding, 1536-well; stronger effect = lower value. activity change, % (no concentration beside the values). 340,000 tested, 0.49% active. AID 651724, 2012; in the data active means activity change below about -65%; inconclusive means mostly about -30% to -63%
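Homogeneous bead-based format: GST-tagged E1A captured on glutathione donor beads, His-tagged CtBP on nickel acceptor beads; compounds precede bead addition by 2 h at 37 °C.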
Of the large screens only hits and unclear results are named; the others gave an inactive call. Unless noted, the call rests on the fitted dose curve; in most records, active means well fitted curve in the direction sought with a large enough effect; inconclusive means small, poorly fitted or top-dose-only effect, or another doubt; inactive means no such curve, though single readings can be large; an effect the other way counts as inactive or inconclusive.

CC[C@@H]1CCCCc2ccccc2[C@H](C(=O)C[C@@H](O)CC(C)=O)OC1=O	TDP1 cell CPT 21µM
Cc1ccc(NC(=O)c2nc[nH]c2C(=O)NCCN(CCNC(=O)c2[nH]cnc2C(=O)Nc2ccc(C)cc2)CCNC(=O)c2[nH]cnc2C(=O)Nc2ccc(C)cc2)cc1	DT40 TDP1 no CPT 16µM, TDP1 cell CPT inconclusive, IL-1B inflam inh inconclusive
CCOc1ccccc1C1CC(=O)Nc2cc3c(cc21)OCO3 (stereo not given)	none
CCCC(=O)NC(=S)Nc1ccc(N2CCN(C(=O)c3cccs3)CC2)cc1	DT40 TDP1 no CPT 14.6µM, TDP1 cell CPT 16.4µM, Six1-Eya2 inh inconclusive, IL-1B inflam inh -85.4, CtBP-E1A inh inconclusive
COC(=O)c1ccc2nc(NC(=O)CCS(=O)(=O)c3ccccc3)sc2c1	DT40 TDP1 no CPT 9.2µM, TDP1 cell CPT 8.2µM
O=C(c1ccc(COc2ccccc2Br)cc1)N1CCCCC1	DT40 TDP1 no CPT 16µM, TDP1 cell CPT 15µM, IL-1B inflam inh -58
CCOc1ccc(-c2nc(N)ncc2Oc2ccccc2Br)c(O)c1	DT40 TDP1 no CPT inconclusive, TDP1 cell CPT inconclusive
Cc1c(C(=O)Nc2cc(F)cc(F)c2)cnn1-c1ccccc1	DT40 TDP1 no CPT 12µM, TDP1 cell CPT 13µM (no result: TDP1 block, CtBP-E1A inh)
CC[C@]12c3[nH]c4ccccc4c3CCN1C(=O)C(CC(=O)NCc1ccc(OC)c(OC)c1)C[C@@H]2C(=O)N1CCN(C(=O)C2CC2)CC1 (stereo not given in full)	DT40 TDP1 no CPT inconclusive
CCn1c(SCC(=O)N2CCCc3ccccc32)nc2c(c1=O)SC(C)C2 (stereo not given)	DT40 TDP1 no CPT inconclusive, TDP1 cell CPT 16µM (no result: TDP1 block)
COC(=O)C1C(=O)c2c([nH]c(C(=O)OCC3CCCO3)c2C)CC1C (stereo not given)	TDP1 cell CPT 16µM
CCOc1ccc(C(C)=O)cc1COc1ccc(C)nc1[N+](=O)[O-]	DT40 TDP1 no CPT inconclusive, TDP1 cell CPT inconclusive
CCOc1cc(C(=S)N2CCOCC2)ccc1OC(=O)c1ccccc1	TDP1 cell CPT inconclusive (no result: TDP1 block, CtBP-E1A inh)
O=C(CN1CCN(c2ccccc2F)CC1)c1ccc(O)c(O)c1	DT40 TDP1 no CPT 10µM, TDP1 cell CPT 23µM (no result: TDP1 block)
COc1cc([N+](=O)[O-])cc(/C=N/NC(=O)c2cc(C)nc3ccccc23)c1O	DT40 TDP1 no CPT inconclusive, TDP1 cell CPT inconclusive, Six1-Eya2 inh -93, CtBP-E1A inh -83
COc1ccc(C(C)NC(=O)CN(c2cc(OC)ccc2OC)S(=O)(=O)c2ccccc2)cc1 (stereo not given)	DT40 TDP1 no CPT inconclusive, TDP1 cell CPT 21µM (no result: Six1-Eya2 inh, IL-1B inflam inh, CtBP-E1A inh)
CC(C)(CO)CNc1ccn2nccc2n1	DT40 TDP1 no CPT inconclusive, TDP1 cell CPT 13µM, IL-1B inflam inh -79 (no result: TDP1 block)
Cc1c(C(=O)NNC(=S)Nc2cccc(Cl)c2)nnn1-c1ccccc1	Six1-Eya2 inh -85
Cc1cccc(NCc2nc3ccccc3n2C)c1	none
COc1ccc(-c2nsc(NC(=O)c3cccc(OC)c3)n2)cc1	DT40 TDP1 no CPT 20.6µM, TDP1 cell CPT inconclusive (no result: Six1-Eya2 inh, IL-1B inflam inh, CtBP-E1A inh)
O=C1CCCCC1Oc1ccc2ccc(=O)oc2c1 (stereo not given)	none (no result: TDP1 block)
COc1ccccc1C1CCN(Cc2ccc(Cl)c(Cl)c2)CC1	DT40 TDP1 no CPT inconclusive, TDP1 cell CPT inconclusive (no result: TDP1 block)
